Values joined by “and” are separate entries in the source; they are usually repeats but may differ in a detail not shown here. Identical values can stand only once. Results filed as inconclusive are left out. Some compounds were tested as several samples or in several runs, with calls that do not always agree. Active and inactive are the calls of the source. The calls were made as follows, unless noted: active = hit-call score of the fitted dose curve at least 0.9, where 1 is the maximum; inactive = score below 0.9.
Columns and labels:
[1] = read-out: Interleukin-8 (IL8), CXCL8 (gene 3576); experiment: BSK_3C_IL8: BioMAP Diversity Plus: 3C Assay for Interleukin-8 (IL8) Biomarker Activity (AID 2283020); conditions: primary human endothelial cells (HUVEC); actives raise or lower the signal
Method in brief: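 Endothelial primary cells of human umbilical vein origin are dosed with chemical; after 24 h the IL-8 biomarker is measured by ELISA, and concentration–response is fitted in both directions versus DMSO.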

[2] = read-out: Monokine induced gamma interferon (MIG), CXCL9 (gene 4283); experiment: BSK_3C_MIG: BioMAP Diversity Plus: 3C Assay for Monokine induced gamma interferon (MIG) Biomarker Activity (AID 2283021); conditions: primary human endothelial cells (HUVEC); actives raise or lower the signal;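 as to AC50: MIG protein level measured by immunoassay in the treated endothelial cultures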
Method in brief: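 Endothelial primary cells (human umbilical vein) are dosed with test chemical in the 3C system. MIG levels are measured by ELISA at 24 h and fitted in both directions relative to DMSO.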

[3] = target: human Vitamin D Receptor (VDR), VDR (gene 7421) (UniProt P11473); experiment: ATG_VDR_TRANS: Attagene TRANS-FACTORIAL HepG2 Assay for human Vitamin D Receptor (VDR) (AID 2283022; active = hit-call score of the fitted dose curve at least 0.9, where 1 is the maximum)
Chain of human Vitamin D Receptor (VDR), VDR (gene 7421) (P11473 whole entry, looked up, the tested form may be a part): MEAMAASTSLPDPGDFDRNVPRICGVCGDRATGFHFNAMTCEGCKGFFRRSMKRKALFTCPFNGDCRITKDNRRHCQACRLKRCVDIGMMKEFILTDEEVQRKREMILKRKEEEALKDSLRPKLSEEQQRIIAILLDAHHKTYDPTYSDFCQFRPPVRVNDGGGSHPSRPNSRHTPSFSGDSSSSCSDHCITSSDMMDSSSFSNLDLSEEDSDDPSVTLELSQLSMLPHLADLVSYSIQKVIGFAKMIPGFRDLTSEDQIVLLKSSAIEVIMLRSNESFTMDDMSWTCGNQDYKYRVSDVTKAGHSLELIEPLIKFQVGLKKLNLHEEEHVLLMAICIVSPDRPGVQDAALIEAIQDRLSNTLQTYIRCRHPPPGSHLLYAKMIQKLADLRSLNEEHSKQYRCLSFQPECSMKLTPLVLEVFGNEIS
Method in brief: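 Transactivation by an exogenous VDR-Gal4 chimera in transiently transfected HepG2 cells was measured as reporter transcript level 24 hours after chemical treatment. RT-PCR products were analysed by capillary electrophoresis and fitted in the positive direction relative to DMSO.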

[4] = BSK_3C_SRB: Viability Assessment in the BioMAP Diversity Plus: 3C Assay (AID 2283023); conditions: primary human endothelial cells (HUVEC);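 also: fitted both ways against DMSO so a hit may be signal rise or drop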
Method in brief: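 Cytotoxicity readout in parallel HUVEC 3C cultures: after 24 h compound exposure, cells fixed with 10% TCA, stained with 0.1% SRB and read at 560 nm. Gain or loss relative to DMSO fitted.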

[5] = read-out: Matrix Metallopeptidase 1 (MMP1), MMP1 (gene 4312); experiment: BSK_BE3C_MMP1: BioMAP Diversity Plus: BE3C Assay for Matrix Metallopeptidase 1 (MMP1) Biomarker Activity (AID 2283024); conditions: primary human bronchial epithelial cells; actives raise or lower the signal
Method in brief: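 MMP1 signal, measured by ELISA after a 24 h chemical exposure of human primary bronchial epithelial cells, is analysed with bidirectional fitting using DMSO as negative control.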

[6] = read-out: Pselectin, SELP (gene 6403); experiment: BSK_4H_Pselectin: BioMAP Diversity Plus: 4H Assay for Pselectin Biomarker Activity (AID 2283026); conditions: primary human endothelial cells (HUVEC); actives raise or lower the signal
Method in brief: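 Endothelial primary cells (human umbilical vein) are dosed, incubated 24 h, and assayed for surface P-selectin by ELISA; responses in either direction are fitted relative to the DMSO negative control.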

[7] = BSK_4H_SRB: Viability Assessment in the BioMAP Diversity Plus: 4H Assay (AID 2283027); conditions: primary human endothelial cells (HUVEC);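 also: cells exposed to compound for 24 h before staining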;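 as to AC50: curves fitted both ways versus DMSO so AC50 may be loss or gain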
Method in brief: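 Cytotoxicity readout: sulforhodamine B (0.1%) staining of total protein after 10% TCA fixation, measured at 560 nm in human umbilical vein endothelium at 24 h. DMSO set the baseline; fitting was bidirectional.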

[8] = BSK_BE3C_SRB: Viability Assessment in the BioMAP Diversity Plus: BE3C Assay (AID 2283028); conditions: primary human bronchial epithelial cells;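 as to AC50: fitted both ways so AC50 may mark signal gain or loss versus DMSO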
Method in brief: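 Cytotoxicity read-out: SRB (0.1%) staining of TCA-fixed (10%) human lung bronchial epithelial cells, absorbance 560 nm, 24 h post-dosing. Curves fitted both directions relative to DMSO.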

[9] = read-out: Thrombomodulin, THBD (gene 7056); experiment: BSK_3C_Thrombomodulin: BioMAP Diversity Plus: 3C Assay for Thrombomodulin Biomarker Activity (AID 2283029); conditions: primary human endothelial cells (HUVEC); actives raise or lower the signal
Method in brief: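 Endothelial cells from umbilical vein are dosed with test chemical and incubated 24 h. Thrombomodulin is then quantified by ELISA, with DMSO serving as negative control and activity baseline.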

[10] = read-out: Urokinase-type plasminogen activator receptor (uPAR), PLAUR (gene 5329); experiment: BSK_4H_uPAR: BioMAP Diversity Plus: 4H Assay for Urokinase-type plasminogen activator receptor (uPAR) Biomarker Activity (AID 2283030); conditions: primary human endothelial cells (HUVEC); actives raise or lower the signal
Method in brief: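 uPAR level read by ELISA on HUVEC cultures (BioMAP 4H) 24 h post-dosing, analyzed for gain or loss relative to DMSO. Parallel SRB staining assessed overt cytotoxicity.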

[11] = read-out: Vascular endothelial growth factor receptor 2 (Homo sapiens) (UniProt P35968); experiment: BSK_4H_VEGFRII: BioMAP Diversity Plus: 4H Assay for Vascular endothelial growth factor receptor 2 (VEGFR2) Biomarker Activity (AID 2283031); conditions: primary human endothelial cells (HUVEC); actives raise or lower the signal;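 as to AC50: cell-surface VEGFR2 protein level quantified by ELISA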
Method in brief: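 Measured by ELISA after 24 h of compound treatment: VEGFR2 on primary human umbilical vein endothelial cells, fitted in both directions relative to DMSO. Parallel cultures received SRB staining (560 nm) for overt cytotoxicity.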

[12] = read-out: Human Leukocyte Antigen - DR isotype (HLADR), HLA-DRA (gene 3122); experiment: BSK_BE3C_HLADR: BioMAP Diversity Plus: BE3C Assay for Human Leukocyte Antigen - DR isotype (HLADR) Biomarker Activity (AID 2283032); conditions: primary human bronchial epithelial cells; actives raise or lower the signal
Method in brief: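 Chemicals are dosed onto BE3C bronchial epithelial cultures of human origin and left 24 h. HLA-DR is then measured by ELISA, and the endpoint is fitted in both directions using DMSO as the activity baseline.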

[13] = read-out: Vascular cell adhesion molecule 1 (VCAM1), VCAM1 (gene 7412); experiment: BSK_4H_VCAM1: BioMAP Diversity Plus: 4H Assay for Vascular cell adhesion molecule 1 (VCAM1) Biomarker Activity (AID 2283033); conditions: primary human endothelial cells (HUVEC); actives raise or lower the signal
Method in brief: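 Chemicals are added to primary human umbilical vein endothelial cells. After 24 h, VCAM-1 levels are measured by ELISA. Values come from bidirectional fitting referenced to DMSO.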

[14] = read-out: Interferon-gamma inducible Protein 10 (IP10), CXCL10 (gene 3627); experiment: BSK_BE3C_IP10: BioMAP Diversity Plus: BE3C Assay for Interferon-gamma inducible Protein 10 (IP10) Biomarker Activity (AID 2283034); conditions: primary human bronchial epithelial cells; actives raise or lower the signal
Method in brief: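 IP-10 quantified by ELISA serves as the endpoint. Cells: primary human bronchial epithelium, read 24 h after compound addition. Activity is derived by bidirectional fitting with DMSO as negative control.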

[15] = read-out: Monokine induced gamma interferon (MIG), CXCL9 (gene 4283); experiment: BSK_BE3C_MIG: BioMAP Diversity Plus: BE3C Assay for Monokine induced gamma interferon (MIG) Biomarker Activity (AID 2283035); conditions: primary human bronchial epithelial cells; actives raise or lower the signal
Method in brief: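 hu bronchial epithelial 1° cells, 24 h cpd; MIG by ELISA; bidirectional fit, DMSO = baseline.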

[16] = read-out: urokinase plasminogen activator (uPA), PLAU (gene 5328); experiment: BSK_BE3C_uPA: BioMAP Diversity Plus: BE3C Assay for urokinase plasminogen activator (uPA) Biomarker Activity (AID 2283038); conditions: primary human bronchial epithelial cells; actives raise or lower the signal
Method in brief: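 ELISA for uPA on human primary bronchial epithelial cultures 24 h post-treatment, gain or loss against DMSO. Parallel SRB staining (0.1% after 10% TCA fixation, 560 nm) assessed overt cytotoxicity.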

[17] = read-out: Urokinase-type plasminogen activator receptor (uPAR), PLAUR (gene 5329); experiment: BSK_BE3C_uPAR: BioMAP Diversity Plus: BE3C Assay for Urokinase-type plasminogen activator receptor (uPAR) Biomarker Activity (AID 2283039); conditions: primary human bronchial epithelial cells; actives raise or lower the signal
Method in brief: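 Steps: dose human primary bronchial epithelial cells, incubate 24 h, measure uPAR by ELISA, then fit gain- or loss-of-signal response bidirectionally relative to DMSO.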

[18] = read-out: Interleukin-6 (IL6), IL6 (gene 3569); experiment: BSK_CASM3C_IL6: BioMAP Diversity Plus: CASM3C Assay for Interleukin-6 (IL6) Biomarker Activity for (AID 2283040); conditions: primary human coronary artery smooth muscle cells; actives raise or lower the signal
[19] = read-out: Plasminogen activator inhibitor-1 (PAI1), SERPINE1 (gene 5054); experiment: BSK_BE3C_PAI1: BioMAP Diversity Plus: BE3C Assay for Plasminogen activator inhibitor-1 (PAI1) Biomarker Activity (AID 2283037); conditions: primary human bronchial epithelial cells; actives raise or lower the signal
Method in brief: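 Values derive from bidirectional fitting against DMSO baseline of PAI-1 levels, measured by ELISA in human bronchial epithelial cells 24 h after compound addition.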

Measured: AC50

NCC(F)(F)C(F)(F)C(F)(F)C(F)(F)C(F)(F)C(F)(F)C(F)(F)C(F)(F)F
inactive: [1] | [2] | [3] | [4] | [5] | [6] | [7] | [8] | [9] | [10] | [11] | [12] | [13] | [14] | [15] | [16] | [17] | [18]

C=C(C)C(=O)OCC(F)(F)C(F)(F)C(F)(F)C(F)F
active: [9] 21.8 µM
inactive: [1] | [2] | [4] | [5] | [6] | [7] | [8] | [9] | [10] | [11] | [12] | [13] | [14] | [15] | [16] | [17] | [18]

COC(F)(C(F)F)C(F)(F)F (stereo not given)
inactive: [1] | [2] | [3] | [4] | [5] | [6] | [7] | [8] | [9] | [10] | [11] | [12] | [13] | [14] | [15] | [16] | [17] | [18]

C=CC(=O)OCC(F)(F)C(F)(F)C(F)(F)COC(=O)C=C
inactive: [5] | [8] | [9] | [11] | [19]
active: [1] 23.9 µM and 31 µM | [2] 24.7 µM and 22.7 µM | [4] 41.1 µM and 40.3 µM | [5] 21.8 µM | [6] 11.2 µM and 8.07 µM | [7] 25 µM and 33.8 µM | [9] 18 µM | [10] 49.9 µM and 758 nM | [11] 53.8 µM | [12] 34.2 µM and 21.4 µM | [13] 19.1 µM and 14 µM | [14] 46.7 µM and 35.5 µM | [15] 51.8 µM and 49.1 µM | [16] 20.6 µM and 27.4 µM | [18] 30 µM and 17 µM

O=S(=O)(Cl)C(F)(F)C(F)(F)C(F)(F)C(F)(F)C(F)(F)C(F)(F)C(F)(F)C(F)(F)F
active: [1] 30 µM and 35.3 µM | [4] 49.3 µM and 55.6 µM | [5] 7.12 µM and 7.23 µM | [7] 45.9 µM | [8] 43.9 µM and 30.7 µM | [9] 30 µM and 44.8 µM | [10] 12.1 µM | [12] 44.8 µM and 46.8 µM | [14] 40.2 µM and 37 µM | [15] 55.8 µM and 53.6 µM | [19] 45.8 µM and 47.4 µM | [16] 55.2 µM | [17] 51.7 µM and 51.6 µM
inactive: [2] | [6] | [7] | [10] | [11] | [13] | [16] | [18]

Reference: PubChem BioAssay (EPA / NIEHS)
